# Source: PubChem BioAssay (Tox21)
# Values joined by “and” are separate entries in the source; they are usually repeats but may differ in a detail not shown here. Identical values can stand only once. Active and inactive are the calls of the source. A call without a number means that no potency is given here. Unless noted, the call rests on the fitted dose curve; in most records, active means well fitted curve in the direction sought with a large enough effect in the repeat runs; inconclusive means weak or mixed curves; inactive means flat fitted curve, though single readings scatter.
# Columns and labels:
# [1] = qHTS assay to test for compound auto fluorescence at 535 nm (green) in HEK293 cells (AID 720680)
# [2] = qHTS assay to test for compound auto fluorescence at 460 nm (blue) in HEK293 cell free culture (AID 720681); further: potency means the concentration at half of the fitted maximal effect
# In short: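 Compounds were added to cell-free DMEM with 10% FBS and fluorescence read directly. The blue channel used 405 nm excitation and 460 nm emission, with triamterene as the reference fluorophore.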
# [3] = qHTS assay to test for compound auto fluorescence at 535 nm (green) in HEK293 cell free culture (AID 720682)
# In short: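 Measurement is a direct plate read of green fluorescence (485 nm in, 535 nm out) after compound addition to serum-supplemented DMEM lacking cells, with fluorescein used to express intensities.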
# [4] = qHTS assay to test for compound auto fluorescence at 590 nm (red) in HEK293 cell free culture (AID 720683)
# In short: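 Cell-free wells of DMEM with 10% FBS received compound, and intrinsic fluorescence was read at excitation/emission 540/590 nm. Values expressed as equivalence to Rose Bengal sodium.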
# [5] = qHTS assay to test for compound auto fluorescence at 590 nm (red) in HepG2 cell free culture (AID 720684)
# In short: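 Rose Bengal sodium served as the reference for red signal. Test compounds were dispensed into serum-containing MEM (10% FBS) without cells, and plates were read at 540/590 nm.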
# [6] = qHTS assay to test for compound auto fluorescence at 460 nm (blue) in HepG2 cell free culture (AID 720685); further: potency means the concentration at half of the fitted maximal effect
# In short: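 Cell-free plates of MEM plus 10% FBS received 23 nL compound or DMSO vehicle; blue-channel (405/460 nm) intensity scored against triamterene as reference fluorophore.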
# [7] = qHTS assay to test for compound auto fluorescence at 535 nm (green) in HepG2 cell free culture (AID 720686)
# [8] = qHTS assay to test for compound auto fluorescence at 460 nm (blue) in HepG2 cells (AID 720687)
# In short: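 HepG2 cells in MEM with 10% FBS, attached overnight at 37 C, were exposed to compound or DMSO for 1 hr at 37 C, 5% CO2. Blue fluorescence was read at 405/460 nm, with triamterene as reference fluorophore.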
# [9] = biological target: Glucocorticoid receptor (Homo sapiens) (UniProt P04150); assay: qHTS assay to identify small molecule agonists of the glucocorticoid receptor (GR) signaling pathway (AID 720691; active means well fitted activation curve with a large enough effect in the signal ratio in the repeat runs, not every such curve was filed as active; inconclusive means weak or mixed curves, or effect the other way; inactive means no such curve, though single readings can be large or run the other way; the % refers to the signal ratio; further: potency means the concentration at half of the fitted maximal effect)
# In short: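 A HeLa cervical cancer line expressing GR and a glucocorticoid response element-driven beta-lactamase gene is treated with compounds for 18 h; LiveBLAzer B/G FRET substrate is then applied and fluorescence read.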
# [10] = biological target: Glucocorticoid receptor (Homo sapiens) (UniProt P04150); assay: qHTS assay to identify small molecule antagonists of the glucocorticoid receptor (GR) signaling pathway (AID 720692; active means well fitted inhibition curve with a large enough effect in the signal ratio in the repeat runs, not every such curve was filed as active; inconclusive means weak or mixed curves, or effect the other way; inactive means no such curve, though single readings can be large or run the other way; the % refers to the signal ratio; further: potency means the concentration at half of the fitted maximal effect)
# In short: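 GRE-bla HeLa line, dex-stimulated (5 nM final). Compound exposure 18 h, 37 C. Beta-lactamase FRET read after 2 h RT substrate.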
# Tags describe the fitted curve by direction and shape or compound fluorescence and quenching.
# Glucocorticoid receptor (Homo sapiens), sequence (P04150 whole entry, looked up): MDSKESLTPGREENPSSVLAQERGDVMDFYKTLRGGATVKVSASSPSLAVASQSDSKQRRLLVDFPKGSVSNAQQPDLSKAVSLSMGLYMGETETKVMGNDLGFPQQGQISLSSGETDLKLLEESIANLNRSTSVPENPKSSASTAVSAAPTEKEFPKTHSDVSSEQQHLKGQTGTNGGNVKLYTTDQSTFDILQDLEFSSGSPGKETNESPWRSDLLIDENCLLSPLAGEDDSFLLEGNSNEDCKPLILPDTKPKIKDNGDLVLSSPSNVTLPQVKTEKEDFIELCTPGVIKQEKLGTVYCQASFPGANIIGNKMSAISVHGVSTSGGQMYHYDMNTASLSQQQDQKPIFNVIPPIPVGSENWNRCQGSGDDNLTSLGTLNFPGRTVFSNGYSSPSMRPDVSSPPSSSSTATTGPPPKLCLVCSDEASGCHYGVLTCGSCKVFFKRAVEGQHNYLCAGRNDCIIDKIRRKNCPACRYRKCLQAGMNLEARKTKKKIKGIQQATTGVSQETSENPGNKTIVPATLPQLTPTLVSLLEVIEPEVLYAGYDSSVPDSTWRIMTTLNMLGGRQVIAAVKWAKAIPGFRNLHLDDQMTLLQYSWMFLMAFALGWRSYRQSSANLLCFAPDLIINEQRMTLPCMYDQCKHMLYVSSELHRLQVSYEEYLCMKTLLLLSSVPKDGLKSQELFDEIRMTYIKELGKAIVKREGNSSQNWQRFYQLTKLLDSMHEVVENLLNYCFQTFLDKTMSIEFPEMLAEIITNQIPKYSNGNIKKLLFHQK
SMILES,Potency [1],Potency [2],Potency [3],Potency [4],Potency [5],Potency [6],Potency [7],Potency [8],Potency [9],Potency [10]
CC(=O)O[C@]1(C(C)=O)CC[C@H]2[C@@H]3C=C(Cl)C4=CC(=O)CC[C@]4(C)[C@H]3CC[C@@]21C,inactive,inactive,inactive,inactive,inactive,inactive,inactive,–,–,–
IC(I)I,inactive,inactive,inactive,inactive,inactive,inactive,inactive,inactive,inactive,–
CC(=O)Oc1c(C)c(C)c2c(c1C)CC[C@@](C)(CCC[C@H](C)CCC[C@H](C)CCCC(C)C)O2,inactive,inactive,inactive,inactive,–,inactive,inactive,–,–,–
Cc1ccc(S(=O)(=O)O)cc1C,inactive,inactive,inactive,inactive,inactive,inactive,inactive,–,inactive,–
[Na+],inactive,inactive,inactive,inactive,inactive,inactive,inactive,–,inactive,–
c1ccc2c(c1)ccc1cc3c(ccc4ccccc43)cc12,inactive,inactive,inactive,inactive,inactive,inactive,inactive,inactive,inactive,–
Nc1ccc2c(c1)C(=O)c1ccccc1C2=O,inactive,inactive,inactive,inactive,inactive,inactive,inactive,inactive,inactive,–
CCC(=O)O[C@H]1[C@H](O[C@@H]2[C@@H](C)[C@H](O[C@H]3C[C@@](C)(OC)[C@@H](O)[C@H](C)O3)[C@@H](C)C(=O)O[C@H](CC)[C@@](C)(O)[C@H](O)[C@@H](C)C(=O)[C@H](C)C[C@@]2(C)O)O[C@H](C)C[C@@H]1N(C)C,inactive,inactive,inactive,inactive,inactive,inactive,inactive,inactive,inactive,–
CN1CCOCC1,inactive,inactive,inactive,inactive,inactive,inactive,inactive,–,inactive,–
CCc1cccc2c3c([nH]c12)C(CC)(CC(=O)O)OCC3 (configuration not stated),inactive,inactive,inactive,inactive,–,inactive,inactive,inactive,–,–
CN(Cc1cnc2nc(N)nc(N)c2n1)c1ccc(C(=O)N[C@@H](CCC(=O)O)C(=O)O)cc1,inactive,39.8 µM (active),inactive,inactive,inactive,35.5 µM [fluorescent] (active),inactive,–,–,–
C=C[C@@]1(C)CC(=O)[C@]2(O)[C@@]3(C)[C@@H](O)CCC(C)(C)[C@@H]3[C@H](O)[C@H](OC(C)=O)[C@@]2(C)O1,inactive,inactive,inactive,inactive,inactive,inactive,inactive,–,inactive,–
O=C(O)c1cc(=O)[nH]c(=O)[nH]1,inactive,inactive,inactive,inactive,inactive,inactive,inactive,inactive,inactive,–
C[N+](C)(C)CCO,inactive,inactive,inactive,inactive,inactive,inactive,inactive,–,–,–
COC(=O)CC(=O)OC,inactive,inactive,inactive,inactive,inactive,inactive,inactive,inactive,inactive,–
C=C1C[C@H]2[C@@H]3C=C(C)C4=CC(=O)CC[C@]4(C)[C@H]3CC[C@]2(C)[C@@]1(OC(C)=O)C(C)=O,inactive,inactive,inactive,inactive,inactive,inactive,inactive,inactive,120 nM [inconclusive] (active) and 14.1 nM (active),–
ClC/C=C/CCl,inactive,inactive,inactive,inactive,–,inactive,inactive,inactive,–,–
CCCOCCO,inactive,inactive,inactive,inactive,inactive,inactive,inactive,inactive,inactive,inactive
[O-]/[N+](=N\O)c1ccccc1,inactive,inactive,inactive,inactive,–,inactive,inactive,inactive,–,–
C=C[C@H]1CN2CC[C@H]1C[C@H]2[C@H](O)c1ccnc2ccc(OC)cc12,inactive,inactive,inactive,inactive,–,inactive,inactive,–,–,–
Cc1cccc(Nc2ccccc2C(=O)O)c1C,inactive,inactive,inactive,inactive,inactive,inactive,inactive,inactive,inactive,–
CC(=O)OC(C)C,inactive,inactive,inactive,inactive,inactive,inactive,inactive,inactive,inactive,inactive
CC(C)[N+](C)(CCOC(=O)C1c2ccccc2Oc2ccccc21)C(C)C,inactive,inactive,inactive,inactive,inactive,inactive,inactive,inactive,inactive,–
NC[C@H](O)c1ccc(O)c(O)c1,inactive,inactive,inactive,inactive,inactive,inactive,inactive,inactive,inactive,–
COCCOCCOCCO,inactive,inactive,inactive,inactive,inactive,inactive,inactive,inactive,inactive,inactive
NCCOCCO,inactive,inactive,inactive,inactive,inactive,inactive,inactive,inactive,inactive,–
CCO[Si](CCCNC(N)=O)(OCC)OCC,inactive,inactive,inactive,inactive,inactive,inactive,inactive,inactive,inactive,inactive

SMILES,Potency [1],Potency [2],Potency [3],Potency [4],Potency [5],Potency [6],Potency [7],Potency [8],Potency [9],Potency [10]
CC1(C)NC(=O)N(c2ccc([N+](=O)[O-])c(C(F)(F)F)c2)C1=O,inactive,inactive,inactive,inactive,inactive,inactive,inactive,inactive,–,–
C=CCOC(=O)C(=C)C,inactive,inactive,inactive,inactive,inactive,inactive,inactive,inactive,inactive,inactive
C=CC(=O)OCCCC,inactive,inactive,inactive,inactive,inactive,inactive,inactive,inactive,inactive,inactive
COc1cc([C@H]2Oc3cc([C@H]4Oc5cc(O)cc(O)c5C(=O)[C@@H]4O)ccc3O[C@@H]2CO)ccc1O,inactive,inactive,inactive,inactive,inactive,inactive,inactive,–,inactive,inactive
Cc1ccc(C(C)(C)C)c(O)c1,inactive,inactive,inactive,inactive,–,inactive,inactive,inactive,–,–
CNC[C@H](O)c1ccc(O)c(O)c1,inactive,inactive,inactive,inactive,–,inactive,inactive,inactive,–,–
CN(C)/N=N/c1nc[nH]c1C(N)=O,inactive,inactive,inactive,inactive,inactive,inactive,inactive,inactive,inactive,–
Brc1nc2ccccc2s1,inactive,inactive,inactive,inactive,inactive,inactive,inactive,–,inactive,–
CC(=O)[C@H]1CC[C@H]2[C@@H]3CC=C4C[C@@H](O)CC[C@]4(C)[C@H]3CC[C@]12C,inactive,inactive,inactive,inactive,inactive,inactive,inactive,inactive,–,–
C[C@]12CC[C@@H]3c4ccc(O)cc4CC[C@H]3[C@@H]1CC[C@H]2O,inactive,inactive,inactive,inactive,inactive,inactive,inactive,inactive,inactive,–
c1ccc2c(c1)ccc1ncccc12,inactive,inactive,inactive,inactive,inactive,inactive,inactive,–,inactive,–
COC(=O)C(C)Oc1ccc(Oc2ncc(C(F)(F)F)cc2Cl)cc1 (configuration not stated),inactive,inactive,inactive,inactive,inactive,inactive,inactive,–,–,–
C=CCCCCCCCCCC,inactive,inactive,inactive,inactive,–,inactive,inactive,–,inactive,–
CCCCCCCC/C=C\CCCCCCCC(=O)O,inactive,inactive,–,inactive,–,inactive,inactive,inactive,inactive,–
CC/C(=C(/CC)c1ccc(O)cc1)c1ccc(O)cc1,inactive,inactive,–,inactive,inactive,inactive,inactive,inactive,–,–
CCCCCCOCCOCCO,inactive,inactive,–,inactive,inactive,inactive,inactive,inactive,inactive,–
OC[C@@H](O)[C@@H](O[C@@H]1O[C@H](CO)[C@H](O)[C@H](O)[C@H]1O)[C@H](O)[C@@H](O)CO,inactive,inactive,–,inactive,inactive,inactive,inactive,–,–,–
COc1ccc2nc(N)sc2c1,inactive,inactive,inactive,inactive,–,inactive,inactive,inactive,inactive,–
CC(=O)O[C@]1(C(C)=O)CC[C@H]2[C@@H]3C=C(C)C4=CC(=O)CC[C@]4(C)[C@H]3CC[C@@]21C,inactive,inactive,inactive,inactive,–,inactive,inactive,–,51.2 nM (active) and 61.6 nM (active),91 nM (active) and 77.6 nM (active)
CN(C)C,inactive,inactive,–,inactive,inactive,inactive,inactive,–,–,–
c1ccc2cc3ccccc3cc2c1,inactive,inactive,inactive,inactive,–,inactive,inactive,–,inactive,inactive
Oc1c(Cl)ccc(Cl)c1Cl,inactive,inactive,–,inactive,inactive,inactive,inactive,inactive,inactive,–
COC(=O)c1ccc(C)cc1,inactive,inactive,inactive,inactive,–,inactive,inactive,inactive,inactive,–
CC1(C)OC(=O)NC1=O,inactive,inactive,–,inactive,–,inactive,inactive,inactive,inactive,–
CCCCCC=O,inactive,inactive,–,inactive,–,inactive,inactive,inactive,–,–
Clc1ccc(Sc2cc(Cl)c(Cl)cc2Cl)cc1,inactive,inactive,inactive,inactive,–,inactive,inactive,–,inactive,inactive
